Assay results from PubChem BioAssay AID431 (Sanford-Burnham Center for Chemical Genomics, 2006).
About 1,100 (1.7%) of roughly 63,000 compounds were called active. The sample as a whole holds a higher share of actives than the screen did. Potency and affinity values are given separately. Unmarked numbers belong to inactive results.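 The calls were made as follows: active = compounds whose percent cytotoxicity in the single-dose primary screen, scaled between solvent and toxic-drug controls, exceeds 50; inactive = the rest.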

Assay: viability loss of HPDE-C7K cells – cell-based, fluorescence, HTS, primary screen (AID 431);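 also: 0% = DMSO solvent wells and 100% = doxorubicin-treated wells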
Conditions: HPDE-C7K KRASV12 cells, Alamar Blue viability, 48 h; at 10 µM; active compounds read high

| Structure (SMILES) | cytotoxicity |
| --- | --- |
| C=CCNc1nc(N2CCCCC2)c(C#N)c2c1CN(Cc1ccccc1)CC2 | -1.7% |
| Cc1cc(CN2C(=O)c3ccccc3C2=O)no1 | -13.3% |
| O=C(NCCc1ccccc1)c1ccnc(/C=N/O)c1 | -14.3% |
| Cc1ccc(S(=O)(=O)N(C)Cc2nc(-c3ccc(Br)cc3)no2)cc1 | -5% |
| CC(C)(C)NC(=O)Nc1ccccc1C(N)=O | -1.1% |
| O=C(Nc1ccc(Br)cc1F)c1ccncc1 | -12.6% |
| c1csc(C2C3=C(Nc4ncnn42)c2ccccc2OC3)c1 (configuration not stated) | 8.9% |
| CCc1c(C)c(C#N)c2nc3ccccc3n2c1N(C)C | 10.9% |
| COc1ccccc1N1CCN(CC(O)COc2c(OC)cccc2OC)CC1 (configuration not stated) | 3.7% |
| c1ccc(Cn2nnnc2CN2CCCC2)cc1 | -11% |
| N#CC1=C(N)Oc2c(ccc3cccnc23)C1c1cccnc1 (configuration not stated) | 42.1% |
| CC(C)c1ccc2oc(-c3cc(N)ccc3O)nc2c1 | 51.5% (active) |
| COc1ccc(CCNC(=O)c2nonc2N)cc1OC | 0.1% |
| CC(C)C[C@H](N)c1nnc(S(=O)(=O)Cc2cccc(F)c2)o1 | -7.4% |
| COc1ccc(NS(=O)(=O)c2ccc(O)c(C(=O)OCC(=O)N3CC(C)OC(C)C3)c2)cc1 (configuration not stated) | 11.2% |
| CC1=C(C(=O)Nc2ccccc2)C(c2ccco2)C(C#N)=C(SCc2ccccc2)N1 (configuration not stated) | 57.7% (active) |
| CN(C)S(=O)(=O)c1cccc(COC(=O)C2=COCCO2)c1 | -1.6% |
| COc1ccc(-c2coc3c(CN4CCCCC4)c(O)c(CN4CCCCC4)c(O)c3c2=O)cc1 | 54.7% (active) |
| COC(=O)Cn1cnc2c(C#N)c3n(c2c1=O)CCCCC3 | -14.2% |
| CCCNc1nc2c(c(=O)[nH]c(=O)n2C)n1CCC(C)C | 9% |
| COc1ccc(-n2nnnc2S(=O)(=O)Cc2ccc(C(=O)O)cc2)cc1 | 2.6% |
| CCOc1ccccc1NC(=O)N1CCCC1C(=O)Nc1ccc(NC(C)=O)cc1 (configuration not stated) | -3.3% |
| O=C(CCS(=O)(=O)c1cccc2nsnc12)NCc1ccccc1 | -10.5% |
| CCN(CC)CCCOc1nc(C)nc2c1oc1ccccc12 | 9.8% |
| CCC(c1nnnn1Cc1ccco1)N(Cc1ccccc1OC)Cc1cc2cc(C)ccc2[nH]c1=O (configuration not stated) | -7.4% |

| Structure (SMILES) | cytotoxicity |
| --- | --- |
| COc1cc(OC)cc(-c2nnc(Nc3nc4c(F)cccc4s3)o2)c1 | 5.5% |
| Cn1c(CCCCCN)nc2ccccc21 | -27.2% |
| CCOc1ccc(OCC)c(NC(=O)CN2CCN(c3cccc(C)c3C)CC2)c1 | -0.1% |
| CC[C@]1(O)CC2CN(CCc3c([nH]c4ccccc34)[C@@](C(=O)OC)(c3cc4c(cc3OC)N(C=O)[C@H]3[C@@](O)(C(=O)OC)[C@H](OC(C)=O)[C@]5(CC)C=CCN6CC[C@]43[C@@H]65)C2)C1 (some centres not stated) | 72.5% (active) |
| Cn1c(-c2ccc(F)cc2)cnc1SCC(=O)N1CCCCC1 | -5.4% |
| O=C(NCc1ccco1)c1cc(-c2ccncc2)nc2ccccc12 | -8.1% |
| CCOC(=O)C1CCN(c2cc(=O)n(Cc3ccc(F)cc3)c(=O)[nH]2)CC1 | -12.8% |
| CCc1nc(SCc2ccccn2)c2c(=O)n(C)c(=O)n(C)c2n1 | -2.5% |
| Cc1nc(NC(=O)c2ccco2)sc1C(=O)Nc1ccc(Br)cc1 | 84% (active) |
| COc1ccc(CCNc2nc(N3CCCCC3)nc(N3CCCCC3)n2)cc1OC | 45.3% |
| CN1CCN(C2=C(Cl)C(=O)N(C3CCCCC3)C2=O)CC1 | 3% |
| Cc1cccc(C(=O)NC2CC3CCCC(C2)N3C(=O)NC2CCCCC2)c1 (configuration not stated) | -1.9% |
| Cc1ccc2[nH]c(=O)c(CN(Cc3ccc4c(c3)OCO4)Cc3nnnn3C3CCCC3)cc2c1 | -0.4% |
| O=c1oc(-c2cccs2)nc2sc3c(c12)CCC3 | 33% |
| O=C(COc1ccccc1)N(Cc1ccco1)c1ccc(O)cc1 | -5.3% |
| Cc1ccc(C)c(C(=O)CSc2nnnn2-c2cccnc2)c1 | 0.6% |
| O=C(Nc1nnc(-c2cccs2)o1)c1cccc(Oc2ccccc2)c1 | 35.3% |
| CCOC(=O)Cc1nnc2c(Nc3ccc(Cl)cc3)nc3nonc3n12 | 70.2% (active) |
| COC(=O)C1=C(C)NC(=O)CC1c1cccc(Cl)c1Cl (configuration not stated) | -0.8% |
| COc1ccc(S(=O)(=O)n2nc(OC(=O)c3c(-c4ccccc4Cl)noc3C)cc2N)cc1 | 51.1% (active) |
| CCn1ncc(C2=NOC(C(=O)NCc3ccc(Cl)cc3)C2)c1C (configuration not stated) | 59.3% (active) |
| O=C(c1ccco1)N1CCN(c2nc(C3CC3)nc3sc4c(c23)CCCC4)CC1 | 50.9% (active) |
| Cc1cc(C(=O)NCCCN2CCOCC2)n(-c2ccccc2)n1 | -11.4% |
| Cc1ccc(S(=O)(=O)NC2CCOC(C)(C)C2)cc1 (configuration not stated) | -15.4% |
| N#Cc1c(-c2ccco2)nc(SCc2ccc(F)cc2)[nH]c1=O | 68.9% (active) |

| Structure (SMILES) | cytotoxicity |
| --- | --- |
| COc1ccc(Cc2nc(-c3ccc(NC(=O)c4cccnc4)cc3)no2)cc1 | 33.9% |
| O=C(NCCc1ccc(Cl)cc1)C1CCN(S(=O)(=O)N2CCCC2)CC1 | -2.3% |
| O=C(Cc1cccs1)NCc1ccco1 | 6.7% |
| CC1(C)Cc2c(sc3nc(SCC(=O)NCc4ccco4)n(-c4ccccc4)c(=O)c23)CS1 | -9.9% |
| O=C(CSc1ncc(-c2ccc(F)cc2)n1Cc1ccco1)Nc1ccc2c(c1)OCO2 | 86.3% (active) |
| Clc1ccc(-c2nc(NCCN3CCOCC3)c3ccccc3n2)cc1 | 40.9% |
| CCOC(=O)c1c(CNCCN(CC)CC)n(C)c2cc(Br)c(OC)cc12 | 71.2% (active) |
| CCOc1ccc(OC(=O)c2cccnc2)cc1 | 10.2% |
| c1ccc(-c2oc3ncnc(NCCCn4ccnc4)c3c2-c2ccccc2)cc1 | 17.3% |
| CCOc1ccc(CN2C(=O)CCC2(C)C(=O)NCc2cccnc2)cc1 (configuration not stated) | 6.9% |
| COc1ccc(C(O)C(CN2CCOCC2)c2ccccc2)cc1F (configuration not stated) | -8.6% |
| Cn1c(Cn2c(=O)sc3ccccc32)nnc1SCC(=O)N1CCN(c2ccccc2)CC1 | 8.3% |
| CCOc1ccc(NC(=O)CN2CCN(CC(=O)Nc3ccc4c(c3)OCCO4)CC2)cc1 | -5.7% |
| COc1cc(C2C(C#N)=C(N)Oc3cc(N)ccc32)cc(OC)c1OC (configuration not stated) | 54.9% (active) |
| COc1ccccc1-c1cc(C(F)(F)F)nc(S(=O)(=O)CCCC(=O)Nc2cc(C)on2)n1 | 27.3% |
| O=C(CN1CCCC(O)C1)N1c2ccccc2Sc2ccc(C(F)(F)F)cc21 (configuration not stated) | -4% |
| COc1nc(-c2ccccc2)ccc1-c1noc(-c2ccco2)n1 | -3% |
| CN(C)S(=O)(=O)c1ccc(C(=O)Nc2ccc(Cl)cc2)cc1 | 1.5% |
| COC(=O)COc1ccc(S(=O)(=O)NCCC2=CCCCC2)cc1C | -19.8% |
| Cc1c(C(=O)N2CCOCC2)[nH]c2c1C(=O)CC(c1ccc(Cl)cc1)C2 (configuration not stated) | -7.4% |
| CSC1=C(C#N)C(C)C2=C(CC(C)(C)CC2=O)N1 (configuration not stated) | -15.4% |
| O=C(N1CCN(c2ccccn2)CC1)N1c2ccccc2Sc2ccccc21 | 66.6% (active) |
| COC(=O)c1ccc(CSc2nc3c(cnn3-c3ccc(F)cc3)c(=O)[nH]2)o1 | 1.7% |
| Cc1[nH]c2ccc(-c3nnc(SCC(=O)N4CCCc5ccccc54)o3)cc2c1C | 2.9% |
| Cc1cc2nc(SCCN3CCCC3)[nH]c2cc1C | 16.7% |

| Structure (SMILES) | cytotoxicity |
| --- | --- |
| Cc1ccc(C)c(S(=O)(=O)NC(CCC(N)=O)C(=O)O)c1 (configuration not stated) | 5% |
| COc1nc(Nc2cccc(C(F)(F)F)c2)nc(OC)n1 | 4.6% |
| C=CCn1c(N)c(-c2nc3ccccc3n2C)sc1=S | 50.1% (active) |
| Cc1cc(C)c2c(c1)cc(C)c1nnc(SCC(=O)Nc3cc(C)on3)n12 | 22.6% |
| CC(C)Cc1cc(C(=O)O)n[nH]1 | 9.9% |
| Cc1noc(C)c1S(=O)(=O)Nc1ccc(C(=O)N2CCN(c3ccc(Cl)cc3)CC2)cc1 | -5.4% |
| COc1cc(Br)cc(CN2CCN(C=O)CC2)c1O | -2.1% |
| Cc1nnc(SCC(=O)Nc2nsc(-c3ccccc3)n2)s1 | 11.4% |
| OCCSc1nc(-c2cccnc2)nc2ccccc12 | 2.2% |
| Cc1cc(NC(=O)CSc2nc(-c3ccccc3)cs2)no1 | -7.6% |
| COc1ccccc1CCC(=O)Nc1nc2ccccc2[nH]1 | 3.7% |
| Cc1ccc2[nH]c3c(c2c1)CCc1cn[nH]c1-3 | 35.6% |
| COc1cccc(Oc2cnc(N)nc2-c2ccc(OC)cc2O)c1 | 45.2% |
| COC(=O)c1cc(=O)n(Cc2ccco2)c(=Nc2ccc(F)c(Cl)c2)s1 | 26.9% |
| CCN(CC)c1ccc(NC(=O)c2cnc3ccccn3c2=O)c(C)c1 | 3.9% |
| CCC1CCCCN1C(=O)CSc1nc(N)c(NC(=O)c2ccco2)c(=O)[nH]1 (configuration not stated) | -21.6% |
| COc1ccc(S(=O)(=O)N(C)CC(=O)NC2CC2)cc1 | -20.5% |
| Cc1csc(NC(=O)CSc2nc(C)cs2)n1 | 6.5% |
| Cc1[nH]nc2c1C(c1ccc(F)cc1)C(C#N)=C(N)O2 (configuration not stated) | -10.6% |
| O=c1n(Cc2ccccc2Cl)c2sc3c(c2c2ncnn12)CCCC3 | -12.2% |
| COc1ccc(-c2[nH]ncc2-c2ccc(Cl)cc2)c(O)c1 | 47% |
| C=C(C)Cn1c(Sc2nc3ccccc3[nH]2)nc2c1c(=O)[nH]c(=O)n2C | 21.2% |
